Sampled rows, rich in hits. Any-hit rate of the full collection: about 2.8%.
MITF TRPM1 inh = inhibitors of MITF-dependent TRPM1 promoter reporter, primary screen, cell-based, SK-MEL-5, single point, luciferase. SK-MEL-5 TRPM1 promoter luciferase, 24 h. inhibition, % at 12.5 µM. actives 0.83% (n = 330,000). AID 488899, 2010;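 active = mean inhibition across replicates of 60% or more, whatever share of single replicates reaches that level; inconclusive = some that reach 60%, reason not given; inactive = mean inhibition across replicates below 60%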
KKLEB cytotox = cytotoxicity in KKLEB CF airway cells, primary screen, cytotoxicity control for CF NF-kB inhibitor project, cell-based, uHTS, fluorescence assay plates; activity change (cytotoxicity), % at 5 µM; actives 0.36% (n = 360,000); KKLEB CF airway cells viability, ATPlite luminescence, overnight; stronger effect = lower value; cells stimulated with P. aeruginosa culture filtrate;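 active = corrected activity change at or below -50% at 5 µM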
Shn3 inh set2 = reduction of Shn3 3'UTR firefly luciferase signal, primary screen, Schnurri-3 inhibitor project, cell-based, Clone20 osteoblasts, set 2. Clone20 osteoblast Shn3 3'UTR firefly luciferase, 24 h. inhibition, % at 12.5 µM. actives 0.52% (n = 360,000). AID 588674, 2011;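 active = mean inhibition of at least 75% with every replicate also reaching 75%; inconclusive = mean inhibition at least 75% but some replicate below; inactive = mean inhibition below 75%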;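 also: 0% = median of neutral control wells and 100% = pilot-screen positive control compound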
HIF-2a block = HIF-2a reporter inhibitors, primary screen, luminescence, 786-0 RCC cells. 786-0 RCC cells HIF-2a reporter, luciferase luminescence, overnight. inhibition, % at 18.8 µM. actives 0.72% (n = 360,000);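 active = inhibition of the luminescence signal of 40% or more relative to plate controls, in a single-dose primary screen at 18.75 µM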
Peg3 prom inh = Peg3 promoter-driven luciferase inhibitors, primary screen, cell-based, HeLa, luciferase luminescence | actives 1.7% (n = 360,000) | AID 588405, 2011 | inhibition, % at 20 µM | HeLa PEG-Prom luciferase reporter, overnight;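 active = inhibition of at least 50% at 20 µM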
CF NFkB inh = inhibitors of PAF-induced NF-kB signaling, primary screen, cell-based, GFP fluorescence, uHTS | KKLEB NF-kB-GFP reporter, GFP fluorescence overnight | inhibition, % at 5 µM | actives 0.86% (n = 360,000);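 active = at least 50% inhibition at 5 µM, scaled per plate between neutral and stimulator controls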;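 also: PAF is a Pseudomonas aeruginosa culture filtrate used as stimulus; plate controls were PAF-stimulated DMSO wells for no effect and unstimulated DMSO wells for full effect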
CF NFkB inh conf = inhibitors of PAF-induced NF-kB signaling, retest, confirmation, cell-based, GFP fluorescence, single concentration; actives 64% (n = 1,300); KKLEB CF airway cells, overnight; inhibition, % at 5 µM; shares compounds with CF NFkB inh; in the data active = inhibition above about 40%;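 also: stimulus PAF is a Pseudomonas aeruginosa filtrate and not platelet activating factor; plate controls were DMSO wells with stimulus for no effect and unstimulated DMSO wells for full effect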
Mdm2-MdmX confirm = retested Mdm2-MdmX interaction blockers, confirmation, cell-based, luminescence, single concentration, set 2 | shares compounds with HIF-2a block | inhibition, % at 8 µM | AID 504601, 2011 | actives 99% (n = 740) | SaOS-2 split-luciferase Mdm2/MdmX complementation;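 active = mean inhibition of the luminescence signal across two replicates at or above 26 percent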
Target sequence (O15151 whole entry, looked up): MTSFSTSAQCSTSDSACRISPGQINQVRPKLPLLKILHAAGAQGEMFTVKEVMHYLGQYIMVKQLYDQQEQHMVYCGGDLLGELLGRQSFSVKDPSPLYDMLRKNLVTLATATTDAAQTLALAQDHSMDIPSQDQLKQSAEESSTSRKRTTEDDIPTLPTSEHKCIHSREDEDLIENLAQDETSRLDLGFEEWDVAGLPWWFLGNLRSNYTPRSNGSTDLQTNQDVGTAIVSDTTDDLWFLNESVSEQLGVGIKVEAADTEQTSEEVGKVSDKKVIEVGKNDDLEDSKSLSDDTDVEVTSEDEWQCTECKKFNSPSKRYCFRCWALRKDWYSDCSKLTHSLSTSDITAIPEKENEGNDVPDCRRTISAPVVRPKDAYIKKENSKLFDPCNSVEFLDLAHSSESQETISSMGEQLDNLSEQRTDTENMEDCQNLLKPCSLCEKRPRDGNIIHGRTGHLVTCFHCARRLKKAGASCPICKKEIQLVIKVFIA
Target sequence (Q00987 whole entry, looked up): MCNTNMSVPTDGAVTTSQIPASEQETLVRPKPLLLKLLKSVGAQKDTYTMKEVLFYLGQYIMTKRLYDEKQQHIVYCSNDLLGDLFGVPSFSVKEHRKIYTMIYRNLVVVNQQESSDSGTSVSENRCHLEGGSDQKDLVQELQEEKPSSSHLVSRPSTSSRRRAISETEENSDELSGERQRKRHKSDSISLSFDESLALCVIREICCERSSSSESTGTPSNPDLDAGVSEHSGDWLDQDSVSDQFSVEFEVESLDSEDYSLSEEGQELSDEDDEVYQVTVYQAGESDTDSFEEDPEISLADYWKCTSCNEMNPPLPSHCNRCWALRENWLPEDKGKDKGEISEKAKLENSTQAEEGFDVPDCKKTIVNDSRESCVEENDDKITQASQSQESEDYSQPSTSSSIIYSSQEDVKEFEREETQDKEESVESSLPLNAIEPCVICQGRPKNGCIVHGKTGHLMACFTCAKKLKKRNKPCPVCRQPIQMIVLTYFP
HIF-2a conf = HIF-2a reporter inhibitor retest, confirmation, luminescence, 786-0 RCC cells; shares compounds with HIF-2a block; HIF-2a luciferase reporter luminescence, overnight; inhibition, % at 18.8 µM; actives 56% (n = 1,800); AID 651580, 2012;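 active = mean inhibition across four replicates of at least 40 percent at the single tested concentration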
HIF-1a cs = HIF-1a luciferase reporter signal reduction – MiaPaCa-2 cells, single concentration, counter-screen for HIF-2a inhibitor project, confirmation; MiaPaCa-2 HIF-1a luciferase reporter, desferoxamine, overnight; actives 72% (n = 1,800); shares compounds with HIF-2a block; AID 651589, 2012; inhibition, % at 18.8 µM;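 active = mean inhibition of the reporter signal across four replicates at the single tested dose of 50% or more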
Active calls of the source: *; u = inconclusive; x = not tested or not shown.

SMILES | MITF TRPM1 inh | KKLEB cytotox | Shn3 inh set2 | HIF-2a block | Peg3 prom inh | CF NFkB inh | HIF-2a conf | HIF-1a cs | others
CC1CCOC(=O)C=CC=CC(=O)OC2CC3OC4C5OC5(C)C(O)CC4(COC(=O)C1O)C2(C)C31CO1 (stereo not given) | 80.4* | -9.0 | 96.9* | 66.7* | 98.5* | 90.3* | 55.9* | 103.1*
C[C@H]1CCC[C@@H](O)CCC/C=C/c2cc(O)cc(O)c2C(=O)O1 | 9.6 | 0.5 | -14.9 | -6.0 | 64.4* | 51.1* | x | x | CF NFkB inh conf=46.5*
CC(CN(C)C1CCN(C)CC1)c1ccccc1 (stereo not given) | -0.3 | -12.1 | -0.9 | 12.1 | -12.0 | 17.4 | x | x
Nc1ncnc2c1ncn2[C@@H]1O[C@H](COP(=O)(O)CP(=O)(O)O)[C@@H](O)[C@H]1O | 2.2 | -3.3 | -18.5 | -26.5 | -11.2 | -3.8 | x | x
COC(=O)C1=C(c2ccc(F)cc2F)C[C@@H]2CC[C@H]1N2C(=O)NCc1ccc(C(F)(F)F)cc1 | -6.8 | -3.8 | -10.4 | -8.1 | 8.3 | 0.2 | x | x
COc1cc([N+](=O)[O-])c2ncccc2c1[N+](=O)[O-] | x | -1.8 | 25.9 | 43.3* | 47.6 | 27.6 | 1.0 | 78.3*
C=C1C(=O)O[C@H]2C[C@@H](C)[C@@H]3C=CC(=O)[C@@]3(C)C[C@H]12 | x | x | x | x | x | x | x | x | Mdm2-MdmX confirm=103.0*
CN(C)CC(C(=O)Cc1ccccc1)c1ccccc1 (stereo not given) | 41.1 | -39.5 | 94.9* | 96.8* | 101.4* | 59.1* | 22.2 | 105.6* | CF NFkB inh conf=-41.2
CC1=CC2OC3CC4OC(=O)C=CC=CC(C(C)O)OCC(O)C5(C)OC5C(=O)OCC2(CC1O)C4(C)C31CO1 (stereo not given) | 90.3* | -47.9 | 97.6* | 77.9* | 101.7* | 95.8* | 66.3* | 105.7*
CCOC(=O)[C@]12Cc3cc(C)ccc3[C@H]1N(CCC(=O)OC)C(=O)c1ccccc12 | x | x | x | 25.3 | x | x | x | x
CNc1cc(Cl)c2nonc2c1[N+](=O)[O-] | 96.0* | -46.3 | 89.6* | 95.2* | 107.2* | 84.0* | 93.0* | 105.7* | CF NFkB inh conf=29.1
CSCCC(c1nnnn1-c1c(C)cccc1C)N1CCC(n2c(=O)[nH]c3ccccc32)CC1 (stereo not given) | x | -26.5 | 15.8 | -4.9 | 18.0 | 37.4 | x | x
COc1ccc(C(c2nnnn2-c2ccc(OC)cc2)N2CCC(n3c(=O)[nH]c4ccccc43)CC2)cc1 (stereo not given) | x | -39.3 | 7.4 | -19.8 | 67.9* | 92.2* | x | x | CF NFkB inh conf=90.2*
COc1cc([N+](=O)[O-])c2nc(C)ccc2c1[N+](=O)[O-] | 10.0 | -22.5 | 14.4 | -9.9 | 7.4 | 25.5 | x | x
CC12C(C(=O)O)C1(c1ccccc1)C2C(=O)O (stereo not given) | 1.3 | 5.4 | 0.3 | -2.3 | -3.9 | 2.7 | x | x
CNC(=O)NC(O)C(Cl)(Cl)Cl (stereo not given) | 9.4 | 6.3 | 8.4 | 7.6 | 18.0 | -9.5 | x | x
C[C@H]1CCC/C=C/C2C[C@H](O)CC2[C@H](O)/C=C/C(=O)O1 (stereo not given in full) | 79.9* | -7.1 | 93.7* | 68.1* | 54.9* | 81.4* | x | x | Mdm2-MdmX confirm=103.0*
NC(N)=Nc1ccc2[nH]c3c(c2c1)C[C@@]1(O)[C@H]2Cc4ccc(O)c5c4[C@@]1(CCN2CC1CC1)C3O5 (stereo not given in full) | -5.7 | 7.4 | 1.1 | -1.3 | -4.4 | 1.7 | x | x
COc1cc(C2c3cc4c(cc3CC3COC(=O)C32)OCO4)cc(OC)c1OC (stereo not given) | x | -23.0 | 18.0 | 7.0 | -14.4 | 41.4 | x | x
CCC(c1nnnn1-c1ccc(OC)cc1)N1CCC2(CC1)C(=O)NCN2c1ccccc1 (stereo not given) | x | -2.8 | 8.1 | 10.2 | 16.0 | 2.3 | x | x
CC1CCC[C@H](O)CCCCCc2cc(O)cc(O)c2C(=O)O1 (stereo not given in full) | 1.0 | 0.4 | 0.2 | 7.2 | 15.4 | 29.6 | x | x
O=c1[nH]c2ccccc2n1C1CCN(C(c2cc3ccccc3o2)c2nnnn2-c2ccc3c(c2)OCCO3)CC1 (stereo not given) | x | -34.8 | 35.5 | -3.0 | 97.5* | 79.7* | x | x | CF NFkB inh conf=105.8*
COc1ccc(Oc2cc(NC(=O)c3nn(C)cc3[N+](=O)[O-])cc([N+](=O)[O-])c2)cc1 | 81.1* | -41.7 | u | 93.7* | 103.9* | 58.8* | x | x | CF NFkB inh conf=107.5*;Mdm2-MdmX confirm=84.5*
CCOC(=O)[C@]12Cc3ccc(C)cc3[C@H]1N(C1CCCCC1)C(=O)c1cc(OC)ccc12 | x | x | x | 95.2* | x | x | 99.4* | 106.1*
Oc1ccc(Br)cc1CN1CCN(c2ccccc2)CC1 | 3.1 | -27.2 | -5.9 | 2.1 | 13.4 | 62.4* | x | x | CF NFkB inh conf=13.0
CC1=NN=C(c2ccc(N)cc2)c2cc3c(cc2C1)OCO3 | 0.9 | 13.4 | -16.5 | 0.8 | -1.7 | 9.5 | x | x
C=C1C(=O)OC2CC(C)C3C=CC(=O)C3(C)C(O)C12 (stereo not given) | 99.8* | -62.1* | 97.1* | 85.5* | 106.1* | 96.5* | 93.9* | 99.6*
CN1CCN(c2ccc(N)cc2Cl)CC1 | -0.8 | 2.5 | -18.1 | 12.5 | -21.9 | -9.1 | x | x
CC(=O)O[C@H]1C[C@@H]2OC3C=C(C)CCC3(C)[C@@]1(C)[C@@]21CO1 (stereo not given in full) | 65.9* | -19.1 | 97.6* | 48.0* | 96.1* | 89.5* | 64.5* | 102.3*
NC(=O)c1c(Br)n(C2OC(CO)C(O)C2O)c2ncnc(N)c12 (stereo not given) | 50.9 | -30.1 | -9.7 | 21.4 | 43.7 | 60.7* | x | x | CF NFkB inh conf=60.5*
